High-throughput results (PubChem BioAssay)
Shown are actives, neighbours in structure and some others; about 21% of the full set was active somewhere.
RORg inh – inhibitors of mouse ROR gamma transcriptional activity. P51450. Drosophila S2 Gal4-RORgamma UAS-luciferase reporter, 20 h. Potency, µM (doses to about 53.6 µM), without a hit: at the highest dose activity change, negative = inhibition, hits mostly inhibitors. 5.4% of 310,000 active; further: potency means the concentration at half of the fitted maximal effect; nearly all actives have a fitted effect of over 60% in size
Target sequence (P51450 whole entry, looked up, the tested form may be a part): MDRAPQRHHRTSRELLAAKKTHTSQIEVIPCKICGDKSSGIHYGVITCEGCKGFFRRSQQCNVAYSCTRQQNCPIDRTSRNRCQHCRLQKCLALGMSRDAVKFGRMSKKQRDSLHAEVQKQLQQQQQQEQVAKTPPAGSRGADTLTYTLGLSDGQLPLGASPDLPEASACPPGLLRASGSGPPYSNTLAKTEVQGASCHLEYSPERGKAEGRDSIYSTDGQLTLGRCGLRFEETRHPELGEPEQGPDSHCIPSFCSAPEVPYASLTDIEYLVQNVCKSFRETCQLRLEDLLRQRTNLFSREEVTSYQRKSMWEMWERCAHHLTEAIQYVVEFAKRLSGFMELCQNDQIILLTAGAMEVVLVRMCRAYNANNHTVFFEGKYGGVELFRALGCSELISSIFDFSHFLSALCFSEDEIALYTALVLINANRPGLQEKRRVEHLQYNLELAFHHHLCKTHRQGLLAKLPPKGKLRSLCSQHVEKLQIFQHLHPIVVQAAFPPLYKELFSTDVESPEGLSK
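ROR gamma transcriptional activity was tracked as Gal4-UAS luciferase output in stably transfected Drosophila Schneider cells, with compound added 1 hr before 700 uM copper sulfate induction and a 20 hr ambient-temperature incubation.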
IL1B secr inh – inflammasome signaling inhibition, IL-1 beta readout | THP-1 LPS/ATP IL-1B secretion, AlphaLISA, 16 h; hits give low values | activity change, % at 57.5 µM | 4.7% of 360,000 active | AID 743279; in the data active means activity change below about -50%; inconclusive means mostly about -30% to -49%
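THP-1 cells pretreated 1 hr with compounds (up to 57.5 uM final), then stimulated with LPS (250 ng/mL final) plus ATP (1.25 mM final); secreted IL-1B measured by AlphaLISA after 16 hr, decreased signal indicating inhibition.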
VP16 counter – counter-screen for ROR gamma inhibitors: Gal4-VP16 reporter | Potency, µM (highest dose often 53.6 µM), for the others: at the highest dose activity, negative = inhibition, usual class: inhibitors | 3.5% of 310,000 active | Drosophila S2 Gal4-VP16 UAS-luciferase, luminescence, 20 h | AID 2546;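 further: Gal4-VP16 expression switched on by copper sulfate through the metallothionein promoter; potency means the concentration at half of the fitted maximal effect; nearly all actives have a fitted effect of over 50% in size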
TDP1 cell CPT – DT40-hTDP1 cell growth loss with CPT | chicken DT40 Tdp1-/-;hTDP1 cells + 20 nM CPT, ATP luminescence, 48 h | Potency, µM (series often up to 46.2 µM), for inactives: top-dose activity change, negative = growth inhibition, most hits filed as inhibitors | 12% of 420,000 active | AID 686979; further: potency means the concentration at half of the fitted maximal effect; nearly all actives have a fitted effect of over 55% in size
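Cell growth measured by CellTiter-Glo luminescence after a minimum 48 h, 37 C compound exposure with 20 nM CPT in Tdp1-knockout DT40 cells stably expressing hTDP1, seeded 400/well; qHTS titration format.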
DT40 TDP1 no CPT – qHTS for Inhibitors of human tyrosyl-DNA phosphodiesterase 1 (TDP1): qHTS in cells in absence of CPT; DT40 Tdp1-/- hTDP1 cells, no CPT, ATP luminescence, 48 h; Potency, µM (top dose mostly 46.2 µM), for the others: top-dose activity change, negative = growth inhibition, hits mostly inhibitors; 15% of 420,000 active; further: potency means the concentration at half of the fitted maximal effect; nearly all actives have a fitted effect of over 55% in size
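No-CPT arm: Tdp1-/-;hTDP1 DT40 cells (400/well) plus compounds, incubated ≥48 hr at 37 °C. Readout CellTiter-Glo luminescence.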
ELG1 DNA repair – ELG1-dependent DNA repair inhibition. HEK293T ELG1-luciferase reporter, luminescence, 16 h; DNA damage induced by 5-fluorouridine. Potency, µM (series often up to 46.1 µM), inactives show top-dose activity change, negative = inhibition, hits mostly inhibitors. 2.3% of 330,000 active; further: potency means the concentration at half of the fitted maximal effect; nearly all actives have a fitted effect of over 55% in size
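DMSO vehicle served as the neutral condition. Each well held 2,000 cells given 5-fluorouridine plus compound; after 16 hr at 37 °C/5% CO2, ONE-Glo was added and luciferase measured 30 min later.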
Active calls of the source: *; ? = inconclusive; . = no result shown; [ ] = remark or other dose. Unless noted, the call rests on the fitted dose curve; in most records, active means well fitted curve in the direction sought with a large enough effect; inconclusive means small, poorly fitted or top-dose-only effect, or another doubt; inactive means no such curve, though single readings can be large; an effect the other way counts as inactive or inconclusive. On the % scale 0 is the no-effect control and ±100 the full control effect.

SMILES | RORg inh | IL1B secr inh | VP16 counter | TDP1 cell CPT | DT40 TDP1 no CPT | ELG1 DNA repair
CCN(c1cccc(C)c1)S(=O)(=O)c1ccc(-c2cc(C)no2)s1 | 12% | 30 | 0% | 2.9µM* | 2.6µM* | 14%
CCCCNC(=O)C(NC(=O)c1cnc(C)cn1)C(=O)c1ccccc1 (stereo not drawn) | . | -10 | . | -3% | 0% | .
CCCCCCCCOc1ccccc1C(=O)Nc1ccc(C(=O)OCC[N+](C)(CC)CC)cc1 | 29% | . | -6% | ? | ? | .
Cc1cc(C)c(C(=O)COC(=O)Cn2c(C)csc2=O)cc1C | 23% | ? | ? | 4% | 0% | 3%
Cc1cc(Cl)c(O)c(-n2nc3ccccc3n2)c1 | 24% | 3 | -11% | 21µM* | ? | ?
CCOc1ccc(S(=O)(=O)N2CCCCC2)cc1NC(=O)CN1C(=O)NC(CC)(c2ccccc2)C1=O (stereo not drawn) | 11% | -3 | -4% | ? | ? | -3%
CS(=O)(=O)c1cnc2c(-c3ccc(F)cc3)cnn2c1N | 11µM* | 9 | -25% | -14% | -28% | ?
CCOc1ccc(NC(=O)c2ccc3c(c2)nnn3C2CCCC2)cc1 | . | . | . | -26% | ? | .
CCC(C)NC(=O)Cn1ncc2c(C)n(Cc3ccc(F)cc3)c(C)c2c1=O (stereo not drawn) | . | . | . | 23µM* | ? | .
COc1ccc(-c2coc3c(C(=O)NCCN(C)C)cccc23)c(C)c1 | . | -21 | . | ? | ? | .
CCn1c(=NC(=O)C2COc3ccccc3O2)sc2c(C)ccc(OC)c21 (stereo not drawn) | 17% | -25 | ? | 21µM* | 12µM* | ?
C/C(=N\Nc1nc(-c2ccccc2)cs1)c1cccs1 | -8% | -26 | 1% | ? | ? | ?
Cc1ccccc1CS(=O)(=O)Cc1ccc(C(=O)NCCc2ccc(Cl)cc2)o1 | . | . | . | 21µM* | ? | .
CC(=O)OCCN1C(=O)c2c(C)nc3ccc(S(=O)(=O)N4CCOCC4)cc3c2C1=O | -5% | . | 5% | . | . | .
Cc1cc(O)c(C(c2cccc(F)c2)N2CCC(C)CC2)c(=O)n1Cc1ccco1 (stereo not drawn) | . | . | . | -6% | -14% | .
CCOC(=O)C1=C(O)/C(=C\c2cc(C)n(-c3ccc(F)cc3)c2C)N=C1C | 16% | -19 | 10% | ? | 15µM* | -1%
Cc1nc2ncnn2c(N2CCN(C(=O)c3cccc(F)c3)CC2)c1C | -30% | 24 | -1% | -9% | -26% | ?
CC(C)c1cnc2c(c1SCc1ccc([N+](=O)[O-])cc1)c(=O)n(C)c(=O)n2C | . | . | . | ? | 8.2µM* | .
CNc1ccc(/C=C/c2ccnc3ccccc23)cc1 | . | . | . | 11µM* | 16µM* | .
O=C(COc1ccccc1)N/N=C/c1ccc2c(c1)OCO2 | 8% | -21 | 11% | 10% | -36% | -8%
COc1ccc(OC)c(CNn2c(-c3cccc(C)c3)nc3ccccc3c2=O)c1 | 7% | -4 | -5% | ? | ? | 18µM*
